# Results: PubChem BioAssay (NCATS)
# Inconclusive results are not listed. Calls of active or inactive are those of the source. Calls come from the whole dose curve; as a rule, active = well fitted curve in the direction sought with a large enough effect; inconclusive = small, poorly fitted or top-dose-only effect, or another doubt; inactive = no such curve, though single readings can be large; an effect the other way counts as inactive or inconclusive.
# Experiments:
# [1] = qHTS of pediatric cancer cell lines to identify multiple opportunities for drug repurposing: Primary screen for A673 cells (AID 1347092); note: nearly all actives have a fitted effect of over 45% in size; note: potency is the fitted concentration of half-maximal effect
# Method in brief: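 48 h compound exposure, A673, 500-1,000 cells/well, 37 degrees C/5% CO2. MIPE: 11-point, 0.78 nM-46 µM; NPC: 8-point, 0.59 nM-46 µM (final). Readout CellTiter-Glo luminescence after 15 min RT.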
# [2] = qHTS of pediatric cancer cell lines to identify multiple opportunities for drug repurposing: Primary screen for U-2 OS cells (AID 1347096); note: nearly all actives have a fitted effect of over 50% in size
# Method in brief: (§1)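 Viability after 48 h compound treatment at 37C, 500-1,000 cells/well, read as ATP luminescence with CellTiter-Glo. Primary screens used 11-point (MIPE, 0.78 nM-46 µM) or 8-point (NPC, 0.59 nM-46 µM) final concentrations; follow-up screens used 11-point dilutions.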
# [3] = qHTS of pediatric cancer cell lines to identify multiple opportunities for drug repurposing: Primary screen for Saos-2 cells (AID 1347097); note: nearly all actives have a fitted effect of over 40% in size; note: potency is the fitted concentration of half-maximal effect
# Method in brief: (§2)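 Following a 5-hour attachment period, cells at 500-1,000/well received compounds and were cultured for 48 hours. CellTiter-Glo was added and luminescence read to estimate viable, metabolically active cells.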
# [4] = qHTS of pediatric cancer cell lines to identify multiple opportunities for drug repurposing: Primary screen for SK-N-SH cells (AID 1347098); note: nearly all actives have a fitted effect of over 65% in size; note: potency is the fitted concentration of half-maximal effect
# Method in brief: (§3)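 Cells (500-1,000/well) rested 5 h, then received compounds for 48 h; metabolically active cells were measured by CellTiter-Glo luminescence. Final concentrations spanned up to 46 µM (MIPE, 11-point) or 0.59 nM-46 µM (NPC, 8-point) in primary screens, 11-point in follow-ups.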
# [5] = qHTS of pediatric cancer cell lines to identify multiple opportunities for drug repurposing: Primary screen for LAN-5 cells (AID 1347100); note: potency is the fitted concentration of half-maximal effect
# Method in brief: as §1
# [6] = qHTS of pediatric cancer cell lines to identify multiple opportunities for drug repurposing: Primary screen for BT-12 cells (AID 1347101); note: nearly all actives have a fitted effect of over 25% in size; note: potency is the fitted concentration of half-maximal effect
# Method in brief: as §3
# [7] = qHTS of pediatric cancer cell lines to identify multiple opportunities for drug repurposing: Primary screen for Rh18 cells (AID 1347102); note: nearly all actives have a fitted effect of over 65% in size; note: potency is the fitted concentration of half-maximal effect
# Method in brief: as §1
# [8] = qHTS of pediatric cancer cell lines to identify multiple opportunities for drug repurposing: Primary screen for OHS-50 cells (AID 1347103); note: nearly all actives have a fitted effect of over 40% in size; note: potency is the fitted concentration of half-maximal effect
# Method in brief: as §3
# [9] = qHTS of pediatric cancer cell lines to identify multiple opportunities for drug repurposing: Primary screen for RD cells (AID 1347104); note: nearly all actives have a fitted effect of over 55% in size; note: potency is the fitted concentration of half-maximal effect
# Method in brief: as §2
# [10] = qHTS of pediatric cancer cell lines to identify multiple opportunities for drug repurposing: Primary screen for BT-37 cells (AID 1347094); note: potency is the fitted concentration of half-maximal effect
# Method in brief: as §2
# [11] = qHTS of pediatric cancer cell lines to identify multiple opportunities for drug repurposing: Primary screen for TC32 cells (AID 1347089); note: nearly all actives have a fitted effect of over 60% in size; note: potency is the fitted concentration of half-maximal effect
# Method in brief: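 In the primary qHTS, MIPE compounds were tested at 11 concentrations (0.78 nM to 46 µM) and NPC compounds at 8 (0.59 nM to 46 µM) on TC32 cells for 48 h. CellTiter-Glo luminescence gave viability.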
# [12] = qHTS of pediatric cancer cell lines to identify multiple opportunities for drug repurposing: Primary screen for SK-N-MC cells (AID 1347093); note: potency is the fitted concentration of half-maximal effect
# Method in brief: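 Metabolically active cells were quantified by ATP-dependent luminescence (CellTiter-Glo, 15 min at room temperature) following 48 h treatment. Cells had been plated at 500-1,000 per well and settled for 5 h beforehand.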
# [13] = qHTS of pediatric cancer cell lines to identify multiple opportunities for drug repurposing: Primary screen for NB-EBc1 cells (AID 1347095); note: potency is the fitted concentration of half-maximal effect
# Method in brief: as §2
# [14] = qHTS of pediatric cancer cell lines to identify multiple opportunities for drug repurposing: Primary screen for DAOY cells (AID 1347090); note: nearly all actives have a fitted effect of over 55% in size; note: potency is the fitted concentration of half-maximal effect
# Method in brief: (§4)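 Viability measured as metabolically active cells via CellTiter-Glo luminescence following 48 hours of compound exposure, 11-point dilutions in confirmatory testing. 500-1,000 cells/well plated 5 hours before dosing; controls were DMSO and 2.3 µM bortezomib.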
# [15] = qHTS of pediatric cancer cell lines to identify multiple opportunities for drug repurposing: Primary screen for SJ-GBM2 cells (AID 1347091); note: potency is the fitted concentration of half-maximal effect
# Method in brief: as §4
# [16] = qHTS of pediatric cancer cell lines to identify multiple opportunities for drug repurposing: Primary screen for NB1643 cells (AID 1347099); note: nearly all actives have a fitted effect of over 50% in size; note: potency is the fitted concentration of half-maximal effect
# Method in brief: as §2
compound,measurement,setting,value
CN(C)/N=N/c1nc[nH]c1C(N)=O,Potency,[1],inactive
same,Potency,[2],inactive
same,Potency,[3],inactive
same,Potency,[4],inactive
same,Potency,[5],inactive
same,Potency,[6],inactive
same,Potency,[7],inactive
same,Potency,[8],1.74 µM (active)
same,Potency,[9],inactive
COc1ccc(CCN2CCC(Nc3nc4ccccc4n3Cc3ccc(F)cc3)CC2)cc1,Potency,[10],30.9 µM (active)
same,Potency,[4],6.12 µM (active)
same,Potency,[5],23.7 µM (active)
same,Potency,[8],30.9 µM (active)
same,Potency,[9],26.6 µM (active)
C/C=C(/C(=C/C)c1ccc(O)cc1)c1ccc(O)cc1,Potency,[11],inactive
same,Potency,[12],8.41 µM (active)
same,Potency,[10],inactive
same,Potency,[13],18.8 µM (active)
same,Potency,[2],inactive
same,Potency,[3],21.1 µM (active)
same,Potency,[5],inactive
same,Potency,[7],inactive
same,Potency,[8],21.9 µM (active)
c1ccc(-c2ccc(C(c3ccccc3)n3ccnc3)cc2)cc1 (configuration not stated),Potency,[11],inactive
same,Potency,[3],inactive
CCN(CC)CCOc1ccc(C(O)(Cc2ccc(Cl)cc2)c2ccc(C)cc2)cc1 (configuration not stated),Potency,[12],21.1 µM (active)
same,Potency,[3],16.8 µM (active)
same,Potency,[5],21.1 µM (active)
same,Potency,[6],11 µM (active)
same,Potency,[7],23.7 µM (active)
same,Potency,[8],15.5 µM (active)
same,Potency,[9],21.1 µM (active)
COc1c(C)c2c(c(O)c1C/C=C(\C)CCC(=O)O)C(=O)OC2,Potency,[11],0.664 µM (active)
same,Potency,[12],0.0841 µM (active)
same,Potency,[10],0.389 µM (active)
same,Potency,[2],inactive
same,Potency,[6],0.692 µM (active)
CCCCCCC[N+](CC)(CC)CCCCc1ccc(Cl)cc1,Potency,[14],26.6 µM (active)
same,Potency,[15],10.6 µM (active)
same,Potency,[1],3.35 µM (active)
same,Potency,[12],3.35 µM (active)
same,Potency,[10],8.71 µM (active)
same,Potency,[13],10.6 µM (active)
same,Potency,[3],6.68 µM (active)
same,Potency,[4],19.4 µM (active)
same,Potency,[16],13.3 µM (active)
same,Potency,[5],2.99 µM (active)
same,Potency,[6],7.77 µM (active)
same,Potency,[7],11.9 µM (active)
same,Potency,[8],3.89 µM (active)
same,Potency,[9],13.3 µM (active)
CC(C)(C)CC(C)(C)c1ccc(OCCOCC[N+](C)(C)Cc2ccccc2)cc1,Potency,[15],21.1 µM (active)
same,Potency,[10],13.8 µM (active)
same,Potency,[3],13.3 µM (active)
same,Potency,[5],21.1 µM (active)
same,Potency,[6],8.71 µM (active)
same,Potency,[7],10.6 µM (active)
same,Potency,[8],6.17 µM (active)
same,Potency,[9],26.6 µM (active)
CCCCCCCCCCOCC(O)CN (configuration not stated),Potency,[14],inactive
same,Potency,[1],21.1 µM (active)
same,Potency,[2],inactive
same,Potency,[16],inactive
same,Potency,[7],23.7 µM (active)
same,Potency,[8],30.9 µM (active)
Oc1c(I)cc(Cl)c2cccnc12,Potency,[15],18.8 µM (active)
same,Potency,[1],21.1 µM (active)
same,Potency,[3],21.1 µM (active)
same,Potency,[8],21.9 µM (active)
CC(C)(C)CC(C)(C)c1ccc(O)c(Cc2ccc(Cl)cc2Cl)c1,Potency,[11],inactive
same,Potency,[15],21.1 µM (active)
same,Potency,[13],13.3 µM (active)
same,Potency,[3],16.8 µM (active)
same,Potency,[5],21.1 µM (active)
same,Potency,[8],24.6 µM (active)
Oc1ccc(Cl)cc1Sc1cc(Cl)ccc1O,Potency,[14],21.1 µM (active)
same,Potency,[15],13.3 µM (active)
same,Potency,[10],21.9 µM (active)
same,Potency,[13],15 µM (active)
same,Potency,[2],inactive
same,Potency,[3],15 µM (active)
same,Potency,[16],18.8 µM (active)
same,Potency,[5],18.8 µM (active)
same,Potency,[6],19.5 µM (active)
same,Potency,[9],23.7 µM (active)
O=C(OCC(O)CO)c1ccccc1Nc1ccnc2cc(Cl)ccc12 (configuration not stated),Potency,[11],inactive
same,Potency,[15],inactive
same,Potency,[13],inactive
same,Potency,[2],inactive
same,Potency,[3],23.7 µM (active)
same,Potency,[4],inactive
same,Potency,[16],inactive
same,Potency,[5],inactive
same,Potency,[6],inactive
same,Potency,[7],inactive
same,Potency,[9],inactive
CCCCCCCCCCCCCCCC[N+](C)(C)CCN(Cc1ccc(OC)cc1)c1ncccn1,Potency,[1],16.8 µM (active)
same,Potency,[10],24.6 µM (active)
same,Potency,[3],15 µM (active)
same,Potency,[4],27.3 µM (active)
same,Potency,[5],23.7 µM (active)
same,Potency,[6],7.77 µM (active)
same,Potency,[7],13.3 µM (active)
same,Potency,[8],6.92 µM (active)
C[C@@H]1CN(CCCn2c3ccccc3c3ccccc32)C[C@H](C)N1,Potency,[14],inactive
same,Potency,[13],inactive
same,Potency,[2],inactive
same,Potency,[16],inactive
same,Potency,[9],26.6 µM (active)
CCOc1ccc2nc3cc(N)ccc3c(N)c2c1,Potency,[15],inactive
same,Potency,[10],15.5 µM (active)
same,Potency,[13],inactive
same,Potency,[4],15.4 µM (active)
same,Potency,[16],inactive
same,Potency,[6],11 µM (active)
same,Potency,[8],inactive
same,Potency,[9],23.7 µM (active)
